We go through eight compounds from PubChem BioAssay (NCI).

The panel holds about 83,000 compounds, 20% with a hit somewhere; the sample as a whole holds those more often.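 Testing used 96-well plates and a 48-hour single-concentration exposure. Example: -40 means 40% of the starting cells died.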 A number with no mark means an inactive call. Activity calls are given as the source filed them. Rule for the calls: active = growth percent below 10; inactive = the rest.

Among the test systems are NCI-H23 lung; NCI-H226 lung; NCI-H322M lung; HOP-62 NSCLC; NCI-H460 lung; HOP-92 NSCLC; NCI-H522 lung; A549/ATCC NSCLC; 786-0 renal; COLO 205 colon; DU-145 prostate; K-562 leukemia; MALME-3M melanoma; MDA-MB-231 breast; RXF 393 renal; SF-268 CNS; SF-295 CNS; SF-539 CNS; UACC-257 melanoma; M14 melanoma.
What all share (experiment): NCI-60 one-dose screen, 48 h (100 = growth as untreated, 0 = no growth, -100 = all killed)
Common to all, as to conditions: 10 µM unless noted

As to `O=[N+]([O-])c1ccc(O)cc1Br`, the growth is 95.1% in the assay with NCI-H23 lung; 93.2% in the assay with NCI-H226 lung; 105% in the assay with NCI-H322M lung; 92.4% with HOP-62 NSCLC; 104% in the assay with NCI-H460 lung; 44.8% with HOP-92 NSCLC. The growth in the assay with NCI-H522 lung is 90.7%; in the assay on A549/ATCC NSCLC it was 103%; with 786-0 renal, 99.8%; with COLO 205 colon, 108%; in the assay with DU-145 prostate, 103%; in the assay on K-562 leukemia, 93%. Besides, the growth in the assay on MALME-3M melanoma was 102%; with MDA-MB-231 breast, 95.4%; with RXF 393 renal it was 107%; in the assay with SF-268 CNS it was 99.6%; with SF-295 CNS, 89.4%; with SF-539 CNS, 91.6%. Besides, the growth with UACC-257 melanoma was 108%.
Regarding `CCCCCCCC[C@@H]1N[C@@H](C(=O)OC)Cc2c1[nH]c1ccccc21`, the growth was 92.1% in the assay with NCI-H23 lung; 92.5% in the assay on NCI-H226 lung; 99.7% in the assay on NCI-H322M lung; 103% with HOP-62 NSCLC; 102% in the assay with NCI-H460 lung; 89.5% in the assay with HOP-92 NSCLC. The growth is 86.6% in the assay on NCI-H522 lung; 104% in the assay with A549/ATCC NSCLC; 96.2% with 786-0 renal; 113% with COLO 205 colon; 106% in the assay with DU-145 prostate; 88.4% in the assay on K-562 leukemia. Besides, the growth with MALME-3M melanoma was 83%; in the assay with MDA-MB-231 breast, 96.2%; in the assay on RXF 393 renal, 96.6%; with SF-268 CNS, 97.3%; in the assay on SF-295 CNS, 102%; in the assay on SF-539 CNS, 93.7%. Further, in the assay on UACC-257 melanoma, the growth is 101%.
On to `Cn1ccnc1C(=O)/C=C/c1ccc(C(=O)Nc2ccc(Cl)cc2)cc1`, for which the growth is -18.7% (active) with NCI-H23 lung; 16.8% in the assay with NCI-H226 lung; 0.414% (active) in the assay on NCI-H322M lung; -4.38% (active) in the assay with HOP-62 NSCLC; -28.7% (active) in the assay on NCI-H460 lung; 17% with HOP-92 NSCLC. Also, the growth in the assay on NCI-H522 lung was -5.14% (active); in the assay with A549/ATCC NSCLC, 6.96% (active); in the assay on 786-0 renal, -78.8% (active); with COLO 205 colon it was 1.1% (active); with DU-145 prostate, 10.9%; in the assay with K-562 leukemia it was 2.13% (active). In addition, the growth in the assay with MALME-3M melanoma was 51.5%; in the assay on MDA-MB-231 breast, 1.85% (active); in the assay with RXF 393 renal, -57.1% (active); with SF-268 CNS, 0.451% (active); in the assay with SF-295 CNS it was 27.3%; in the assay with SF-539 CNS it was -73.4% (active). The growth in the assay with UACC-257 melanoma was 51.6%.
In the case of `Cn1cc(-c2csc(-c3cn(C(=O)OC(C)(C)C)c4ccc(Br)cc34)n2)c2ccnc(Cl)c21`, the growth was 81.7% in the assay with NCI-H23 lung; 73.3% in the assay with NCI-H226 lung; 85.3% with NCI-H322M lung; 68.5% in the assay on HOP-62 NSCLC; 68.7% in the assay with NCI-H460 lung; 58.8% in the assay with HOP-92 NSCLC. Moreover, the growth in the assay on NCI-H522 lung was 66.7%; in the assay on A549/ATCC NSCLC, 70.3%; with 786-0 renal, 74.7%; in the assay with COLO 205 colon it was 90.9%; in the assay with DU-145 prostate, 68.3%; with K-562 leukemia, 86.9%. The growth in the assay on MALME-3M melanoma was 36.6%; in the assay with MDA-MB-231 breast it was 61.2%; in the assay with RXF 393 renal it was 78.3%; in the assay on SF-268 CNS, 82.4%; in the assay on SF-295 CNS it was 89.9%; with SF-539 CNS, 55.5%. Besides, the growth in the assay on UACC-257 melanoma is 70.3%.
As to `CC(O)(c1ccccc1)C(c1ccccc1)C1CCCCN1` (centres undefined), the growth was 107% in the assay on NCI-H23 lung; 102% in the assay with NCI-H226 lung; 88.5% in the assay on NCI-H322M lung; 99.3% with HOP-62 NSCLC; 103% with NCI-H460 lung; 90.3% with HOP-92 NSCLC. The growth with NCI-H522 lung is 95.1%; with A549/ATCC NSCLC, 88.1%; in the assay on 786-0 renal it was 103%; with COLO 205 colon, 103%; in the assay with DU-145 prostate, 103%; with K-562 leukemia it was 95.6%. Besides, the growth with MALME-3M melanoma was 97.5%; with MDA-MB-231 breast it was 93.9%; in the assay with RXF 393 renal, 106%; with SF-268 CNS, 99.6%; with SF-295 CNS, 99.8%; in the assay with SF-539 CNS, 96.5%. In the assay on UACC-257 melanoma, the growth was 96.2%.
As for `COc1ccc(Nc2ncc(Br)c(NCCCNC(=O)C3CCCC3)n2)cc1`, the growth in the assay on NCI-H23 lung was 30.3%; with NCI-H226 lung it was 28.5%; with NCI-H322M lung, 58.5%; with HOP-62 NSCLC it was 22.4%; in the assay with NCI-H460 lung, 23.6%; with HOP-92 NSCLC, 26%. The growth in the assay with NCI-H522 lung was 65.7%; with A549/ATCC NSCLC, 38.9%; with 786-0 renal it was 36.3%; in the assay on COLO 205 colon, 21.6%; in the assay on DU-145 prostate, 48.9%; with K-562 leukemia, 31.2%. Moreover, the growth was 58.5% in the assay with MALME-3M melanoma; -27.7% (active) in the assay on MDA-MB-231 breast; -20.9% (active) in the assay with RXF 393 renal; 21.6% in the assay on SF-268 CNS; 39.4% in the assay with SF-295 CNS; 2.9% (active) in the assay with SF-539 CNS. Moreover, the growth with UACC-257 melanoma was 96.5%.
As to `O=C(Nc1ccc(Oc2cccc(Cl)c2)c(Cl)c1)c1cccnc1`, the growth is 47.9% in the assay with NCI-H23 lung; 54.3% in the assay on NCI-H226 lung; 47.1% with NCI-H322M lung; 38% in the assay on HOP-62 NSCLC; 22.2% in the assay on NCI-H460 lung; 61.3% in the assay on HOP-92 NSCLC. Moreover, the growth was 27.3% with NCI-H522 lung; 36.8% in the assay on A549/ATCC NSCLC; 39.2% in the assay with 786-0 renal; 15.4% in the assay with COLO 205 colon; 16.1% with DU-145 prostate; 11.1% in the assay on K-562 leukemia. The growth in the assay on MALME-3M melanoma is 50.1%; in the assay with MDA-MB-231 breast it was 59%; with RXF 393 renal, -0.145% (active); with SF-268 CNS, 53.4%; in the assay on SF-295 CNS it was 41.4%; in the assay with SF-539 CNS, -8.37% (active). Also, the growth in the assay with UACC-257 melanoma is 64.2%; with M14 melanoma it was 21.8%.
On to `N#CSCC1CC(O)(c2ccccc2)CC(c2ccc(F)cc2)O1` (centres undefined), for which the growth in the assay on NCI-H23 lung was 20.5%; with NCI-H226 lung, -7.79% (active); in the assay with NCI-H322M lung, 50.9%; with HOP-62 NSCLC, -36.8% (active); in the assay with NCI-H460 lung it was -28.9% (active); in the assay with HOP-92 NSCLC, 29.6%. Also, the growth is -57% (active) in the assay with NCI-H522 lung; 27.8% in the assay with A549/ATCC NSCLC; 0.242% (active) in the assay with 786-0 renal; 16.6% in the assay on COLO 205 colon; -27.8% (active) in the assay on DU-145 prostate; 20.7% in the assay with K-562 leukemia. Also, the growth in the assay with MALME-3M melanoma was 29.1%; with MDA-MB-231 breast it was -1.42% (active); in the assay on RXF 393 renal it was -35.3% (active); in the assay with SF-268 CNS, -26.3% (active); in the assay on SF-295 CNS, -17.2% (active); in the assay with SF-539 CNS it was 21%. Besides, the growth with UACC-257 melanoma is 69.1%; with M14 melanoma, -35.6% (active).
